“And” between values parts separate entries of the source, which are not always exact repeats. Identical values can stand only once. The source made the active and inactive calls.
Assays:
[1] = binders of probe aFSTL3 on microarray, primary screen, stem cell growth factor project, biochemical, small-molecule microarray, fluorescence 635/667 (AID 1064); details: higher = more signal;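 note: measures binding of the biotinylated anti-FSTL3 antibody to printed compounds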
[2] = binders from COS7 lysate, DM2A8 probe, primary screen, torsin A project, cell lysate, small-molecule microarray, fluorescence 635/667 (AID 1065); details: higher = more signal, COS7 lysate expressing mutant human TOR1A
[3] = binders of probe aFGF2 on microarray, primary screen, stem cell growth factor project, biochemical, small-molecule microarray, fluorescence 635/667 (AID 1067); details: higher = more signal;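 note: measures binding of biotinylated aFGF2 protein to printed compounds on slides; z-score merges feature fluorescence and signal-to-noise across triplicate slides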
[4] = binders of probe aFGF10 on microarray, primary screen, stem cell growth factor project, biochemical, small-molecule microarray, fluorescence 635/667 (AID 1071); details: higher = more signal;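 note: score merges 667 nm spot intensity and signal to noise from triplicate slides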
[5] = target: Neurogenic locus notch homolog protein 2 (Homo sapiens) (UniProt Q04721); assay: Notch2 binders on small-molecule microarrays, primary screen, biochemical, small-molecule microarray, 635 nm fluorescence, stem cell growth factors (AID 1073); details: Notch2 binding, higher = more signal
Neurogenic locus notch homolog protein 2 (Homo sapiens), sequence (Q04721 whole entry, looked up, canonical isoform): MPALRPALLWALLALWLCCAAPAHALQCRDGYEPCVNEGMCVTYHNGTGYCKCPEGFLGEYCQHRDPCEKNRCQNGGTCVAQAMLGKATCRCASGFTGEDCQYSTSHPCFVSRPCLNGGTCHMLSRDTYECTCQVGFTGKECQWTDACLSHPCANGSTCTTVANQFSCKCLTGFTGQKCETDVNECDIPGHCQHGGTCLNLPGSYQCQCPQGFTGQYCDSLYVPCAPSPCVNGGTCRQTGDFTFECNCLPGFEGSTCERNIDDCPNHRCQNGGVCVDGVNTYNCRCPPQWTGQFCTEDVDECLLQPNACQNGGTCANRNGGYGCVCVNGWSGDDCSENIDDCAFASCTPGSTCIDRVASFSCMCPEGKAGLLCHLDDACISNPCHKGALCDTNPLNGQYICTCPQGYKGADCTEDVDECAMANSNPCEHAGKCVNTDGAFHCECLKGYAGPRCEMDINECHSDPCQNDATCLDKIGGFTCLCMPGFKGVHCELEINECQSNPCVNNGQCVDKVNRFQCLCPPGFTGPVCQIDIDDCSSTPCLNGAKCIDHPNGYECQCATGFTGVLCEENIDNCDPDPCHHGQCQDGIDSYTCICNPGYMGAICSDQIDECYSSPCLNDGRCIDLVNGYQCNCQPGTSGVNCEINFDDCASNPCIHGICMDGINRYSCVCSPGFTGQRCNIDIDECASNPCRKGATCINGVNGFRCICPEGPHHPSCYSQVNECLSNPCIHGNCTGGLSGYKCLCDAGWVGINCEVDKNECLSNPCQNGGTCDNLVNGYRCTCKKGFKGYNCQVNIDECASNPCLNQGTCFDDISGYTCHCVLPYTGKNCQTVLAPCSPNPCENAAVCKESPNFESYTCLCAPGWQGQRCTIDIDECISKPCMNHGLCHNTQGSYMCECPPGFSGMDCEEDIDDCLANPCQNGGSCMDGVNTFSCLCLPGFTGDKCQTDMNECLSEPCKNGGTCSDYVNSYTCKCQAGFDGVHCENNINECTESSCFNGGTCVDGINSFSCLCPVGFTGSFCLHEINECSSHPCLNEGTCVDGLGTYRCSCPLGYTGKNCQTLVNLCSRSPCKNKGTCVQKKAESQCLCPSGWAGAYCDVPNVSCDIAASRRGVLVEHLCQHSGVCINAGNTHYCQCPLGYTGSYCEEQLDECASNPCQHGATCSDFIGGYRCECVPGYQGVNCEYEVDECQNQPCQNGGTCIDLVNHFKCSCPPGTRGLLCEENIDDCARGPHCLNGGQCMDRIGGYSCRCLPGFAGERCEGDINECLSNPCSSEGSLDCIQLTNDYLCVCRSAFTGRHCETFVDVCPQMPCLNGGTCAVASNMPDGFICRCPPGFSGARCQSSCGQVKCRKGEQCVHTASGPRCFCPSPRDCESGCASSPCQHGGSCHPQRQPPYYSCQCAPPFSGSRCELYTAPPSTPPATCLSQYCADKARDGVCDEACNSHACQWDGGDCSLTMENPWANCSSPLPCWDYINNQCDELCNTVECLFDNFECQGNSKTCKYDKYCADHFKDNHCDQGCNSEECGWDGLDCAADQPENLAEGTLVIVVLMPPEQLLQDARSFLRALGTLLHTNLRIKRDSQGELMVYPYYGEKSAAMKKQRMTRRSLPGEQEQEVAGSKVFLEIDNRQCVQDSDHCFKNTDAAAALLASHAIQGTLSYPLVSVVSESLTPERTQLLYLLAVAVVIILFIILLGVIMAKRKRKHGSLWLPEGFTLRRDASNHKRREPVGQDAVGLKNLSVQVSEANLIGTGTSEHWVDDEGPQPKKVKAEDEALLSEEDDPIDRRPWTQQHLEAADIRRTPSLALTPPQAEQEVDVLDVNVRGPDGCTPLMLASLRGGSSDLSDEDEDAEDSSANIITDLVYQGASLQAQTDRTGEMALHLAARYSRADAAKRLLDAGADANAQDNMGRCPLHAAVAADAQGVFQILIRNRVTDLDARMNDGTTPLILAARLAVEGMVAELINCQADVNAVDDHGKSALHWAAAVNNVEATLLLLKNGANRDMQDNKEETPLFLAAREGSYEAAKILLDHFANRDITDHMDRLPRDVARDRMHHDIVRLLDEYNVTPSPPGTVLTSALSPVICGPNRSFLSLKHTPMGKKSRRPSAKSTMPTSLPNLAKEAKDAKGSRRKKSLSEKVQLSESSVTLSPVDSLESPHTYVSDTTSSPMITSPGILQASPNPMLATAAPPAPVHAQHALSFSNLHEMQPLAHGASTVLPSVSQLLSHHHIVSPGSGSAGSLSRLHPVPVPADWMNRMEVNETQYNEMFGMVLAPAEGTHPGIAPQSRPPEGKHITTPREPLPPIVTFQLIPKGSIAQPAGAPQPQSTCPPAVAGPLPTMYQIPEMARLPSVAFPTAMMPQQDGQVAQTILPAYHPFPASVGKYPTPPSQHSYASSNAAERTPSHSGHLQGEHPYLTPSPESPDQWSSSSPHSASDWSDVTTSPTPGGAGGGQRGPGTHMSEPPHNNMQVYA

[6] = target: Pro-neuregulin-1, membrane-bound isoform (Homo sapiens) (UniProt Q02297); assay: NRG1 binders on small-molecule microarrays, primary screen, psychiatric disease protein project, biochemical, small-molecule microarray, fluorescence 635/667 (AID 1075); details: NRG1 binding, 635 nm fluorescence, higher = more signal;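 note: score combines 667 nm spot fluorescence with signal to noise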
Pro-neuregulin-1, membrane-bound isoform (Homo sapiens), sequence (Q02297 whole entry, looked up, the tested form may be a part, canonical isoform): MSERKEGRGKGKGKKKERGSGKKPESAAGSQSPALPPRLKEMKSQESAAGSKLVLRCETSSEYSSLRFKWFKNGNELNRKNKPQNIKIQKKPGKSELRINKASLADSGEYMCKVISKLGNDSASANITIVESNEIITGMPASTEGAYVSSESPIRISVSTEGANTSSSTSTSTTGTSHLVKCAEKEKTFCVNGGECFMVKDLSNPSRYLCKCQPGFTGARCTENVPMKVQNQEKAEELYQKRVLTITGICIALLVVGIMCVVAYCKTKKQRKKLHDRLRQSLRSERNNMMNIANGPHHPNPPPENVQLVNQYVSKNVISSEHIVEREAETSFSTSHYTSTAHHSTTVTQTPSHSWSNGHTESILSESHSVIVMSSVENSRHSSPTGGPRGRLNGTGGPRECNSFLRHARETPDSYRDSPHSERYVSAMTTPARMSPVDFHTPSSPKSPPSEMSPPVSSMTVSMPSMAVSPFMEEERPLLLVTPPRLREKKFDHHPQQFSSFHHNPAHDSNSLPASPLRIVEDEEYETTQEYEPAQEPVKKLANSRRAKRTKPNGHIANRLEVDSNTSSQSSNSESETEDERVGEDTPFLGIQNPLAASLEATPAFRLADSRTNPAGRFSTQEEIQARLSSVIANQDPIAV

[7] = system: Neuregulin-1 EGF-like domain; assay: binders of neuregulin-1 EGF-like domain, primary screen, biochemical, small-molecule microarray, 635 nm fluorescence (AID 1081); details: small-molecule microarray binding, higher = more signal;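 note: binding of the protein to compounds printed on small-molecule microarray slides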
[8] = FRG1 promoter luciferase signal modulators, primary screen, FRG1 inhibition for FSHD, cell-based, C2C12 myotubes, firefly/Renilla luciferase, luminescence (AID 1084); details: higher = more signal, called active from +8 up or from −8 down
[9] = binders of probe aFST on microarray, primary screen, stem cell growth factor project, biochemical, small-molecule microarray, fluorescence 635/667 (AID 1086); details: higher = more signal;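 note: score merges 667 nm fluorescence with signal-to-noise of each printed compound spot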
[10] = binders of probe aHhip on microarray, primary screen, stem cell growth factor project, biochemical, small-molecule microarray, fluorescence 635/667 (AID 1087); details: higher = more signal;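 note: score merges spot fluorescence at 667nm with spot signal to noise ratio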

Row | Structure (SMILES) | composite z-score [1] | composite z-score [2] | composite z-score [3] | composite z-score [4] | composite z-score [5] | composite z-score [6] | composite z-score [7] | z-score [8] | composite z-score [9] | composite z-score [10]
1 | C#CCCCON=C1C[C@@H](O)[C@@H](O)[C@@H]2[C@@H]3C(=O)N(C4CCCCC4)C(=O)[C@@H]3CC[C@H]12 | -0.283 | 0.145 | -0.0423 | 0.612 | 0.784 | 0.717 | 0.793 | -0.298 (inactive) | 0.346 | -0.0994
2 | O=C1NC(=O)C2C1C=CC(C(O)c1ccc([N+](=O)[O-])cc1)N2Nc1ccc(Cl)cc1Cl (stereo not given) | 0.396 and 1.04 | 0.0888 and 1.29 | -0.0044 and 0.115 | 0.694 and 0.322 | 1.13 and 0.991 | 1.18 and 1.78 | 0.939 and 1.21 | 0.0748 (inactive) and -0.358 (inactive) | 0.848 and 1.54 | -0.226 and -0.236
3 | COc1ccc(COC(=O)NN=C2C[C@@H](O)[C@@H](O)[C@@H]3[C@@H]4C(=O)N(C(C)(C)C)C(=O)[C@@H]4CC[C@H]23)cc1 | -0.494 | 0.602 | -0.0439 | 0.799 | 0.29 | 1.46 | 1.13 | -1.03 (inactive) | 0.0715 | -0.13
4 | C=CCN(C(=O)C(c1cccs1)N(CCOCCO)C(=O)/C=C\C(=O)O)c1ccc(OC)cc1 (stereo not given) | -0.454 and 0.71 | -0.415 and -1.59 | -0.103 and -0.186 | -0.729 and -1.06 | -1.03 and -1.83 | -0.933 and -1.12 | -0.247 and -0.936 | -0.993 (inactive) and -0.205 (inactive) | -0.348 and -0.687 | -0.301 and -0.226
5 | C=CCN(Cc1ccccc1)C(=O)C1N(CCOCCO)C(=O)C2C(C(=O)O)C3C=CC21O3 (stereo not given) | 1.75 and 1.34 | -1.1 and -1.84 | -0.309 and -0.27 | -2.7 and -1.09 | -2.27 and -1.42 | 1.27 and 0.866 | 0.731 and 0.433 | -0.91 (inactive) and -0.244 (inactive) | -1.06 and -1.03 | -0.423 and -0.362
6 | CCCC[C@@H]1CN2[C@H](c3ccc(Br)cc3)[C@@H](C)CC[C@H]2C(=O)O1 | -0.419 and -0.254 | -0.309 and 0.41 | -0.129 and -0.103 | -0.0574 and -0.132 | -0.118 and -0.134 | 0.0412 and -0.139 | -0.246 and -0.605 | -1.09 (inactive) and 0.204 (inactive) | -0.0739 and -0.0224 | 0.0264 and -0.0237
7 | C=CCN(Cc1ccccc1)C(=O)C1N(C(C)(C)CO)C(=O)C2C(C(=O)O)C3C=CC21O3 (stereo not given) | 0.666 and 0.391 | 2.08 and -1.13 | -0.206 and 0.511 | -2.12 and -0.387 | -2.15 and -1.36 | -1 and -0.987 | -0.372 and 0.11 | 0.551 (inactive) and 0.312 (inactive) | -0.847 and -1.28 | -0.274 and -0.169
8 | C=CC[C@@H](O)c1ccc(O)c2ccccc12 | 0.16 and -0.247 | 0.571 and 0.234 | -0.0422 and -0.0676 | 0.184 and 0.262 | 0.116 and 0.328 | 0.66 and 0.282 | 1.18 and 1.26 | 0.0604 (inactive) and 1.27 (inactive) | 0.42 and 0.0926 | 0.72 and -0.0237
9 | Cc1ccc(S(=O)(=O)OC[C@@H]2CN3[C@@H](CC[C@@H](C)[C@@H]3c3ccc(Br)cc3)C(=O)O2)cc1 | -0.14 and -0.482 | 0.299 and 0.063 | -0.0502 and 0.0062 | 0.251 and 0.369 | 0.246 and 0.663 | 0.311 and 0.0379 | 0.168 and 1.07 | 0.472 (inactive) and -0.0959 (inactive) | 0.447 and 0.166 | 0.21 and 0.268
10 | CC(C)C(=O)N[C@@H]1CCCN1C(=O)C=Cc1ccccc1 | -0.46 | 0.323 | -0.0781 | 0.405 | 0.99 | 0.208 | 1.07 | -0.416 (inactive) | 0.125 | -0.0994
11 | CCOC(=O)NN=C1C[C@@H](O)[C@@H](O)[C@@H]2[C@@H]3C(=O)N(Cc4ccc5c(c4)OCO5)C(=O)[C@@H]3CC[C@@H]12 | -0.441 | 0.16 | -0.121 | 0.505 | 0.34 | 0.416 | 0.858 | -0.544 (inactive) | 0.16 | 0.007
12 | CC(C)OC(=O)C=C1C[C@@H](c2cccc(C(F)(F)F)c2)O[C@@H](c2cccc(C(F)(F)F)c2)O1 | 0.0946 and 0.128 | 0.297 and 1.36 | 0.0043 and -0.13 | 0.884 and -0.153 | -0.27 and -0.628 | 1.13 and 0.36 | 1.01 and 1.08 | -0.0881 (inactive) and -0.227 (inactive) | -0.0032 and -0.598 | -0.236 and -0.253
13 | CC(C)N1CC=CC23O[C@@H]4C=CCCOC(=O)C4[C@H]2C(=O)N(C(C)CO)[C@@H]3C1=O (stereo not given in full) | 0.886 and 0.781 | 0.543 and -0.0534 | -0.158 and -0.116 | -1.39 and -0.751 | -0.0092 and -0.882 | 2.21 and -0.35 | 0.958 and 0.694 | -0.746 (inactive) and 0.0086 (inactive) | -0.828 and -0.509 | -0.178 and 0.0176
14 | Cc1cc2c(nc1C)CCCN2CC(C)ON=C[C@@H](C)[C@H](OCc1ccccc1)C(C)C (stereo not given in full) | -0.461 | 0.478 | -0.0724 | -0.0706 | -0.461 | -0.869 | -0.868 | -0.201 (inactive) | 0.374 | 0.102
15 | CC(=O)OC[C@H]1O[C@H](C#CC(C)(C)C)C=C[C@@H]1OC(C)=O | -0.358 | -0.159 | -0.126 | 0.039 | 1.01 | 1.38 | 1.25 | -0.259 (inactive) | 0.454 | 0.164
16 | C=CC[C@@H](O)c1ccc(O)c(F)c1 | 1.77 and 0.459 | 0.897 and -0.727 | -0.0695 and -0.194 | -0.03 and -1.69 | -1.42 and -2.14 | -0.627 and -0.0657 | 0.684 and 0.704 | 0.572 (inactive) and -1.4 (inactive) | -0.922 and -0.799 | -0.132 and 0.0392
17 | CC(CO)N1C(=O)[C@@H]2C3C(=O)OCCC=C[C@H]3OC23C=CCN(c2ccc(Cl)cc2)C(=O)[C@@H]13 (stereo not given in full) | 0.982 and -0.0072 | -0.821 and -1.3 | -0.0959 and -0.159 | -0.556 and -0.282 | -0.709 and 0.149 | -0.618 and 2 | 0.923 and 1.44 | 0.741 (inactive) and 1.08 (inactive) | -0.91 and 0.118 | 0.0053 and 0.0092
18 | C=CCN(C(=O)C(c1cccs1)N(C(=O)/C=C\C(=O)O)c1c(Cl)cccc1CO)C(C)(C)C (stereo not given) | 1.49 and 1.64 | -1.2 and -1.76 | -0.232 and -0.235 | -1.69 and -1.27 | -1.86 and -2.21 | -0.732 and -1.05 | -0.301 and -0.512 | 1.06 (inactive) and 1.34 (inactive) | -0.791 and -0.727 | 0.228 and -0.554
19 | C=C[C@@H](OC)[C@H](O)c1ccc(OCCO)cc1 | -0.145 and 0.184 | -0.492 and -1.23 | -0.206 and -0.178 | -0.976 and -0.915 | -1.07 and -1.57 | -0.748 and -0.394 | -0.0048 and 0.0968 | 1.74 (inactive) and 0.386 (inactive) | -0.984 and -1.26 | -0.236 and -0.196
